28 sequences from the supplement of paper PMC12645437, “Orthogonal IMiD-Degron Pairs Induce Selective Protein Degradation in Cells” (ACS Chemical Biology, 2025) can be followed below.

Whole data set: some 8,300 sequences, median “log2 fold change of degron read counts, EGFP-low vs EGFP+ sorted cells (limma voom), compound-induced degradation” near -1.1, cut for the highest 2% near 3.2. This is one part of a sample in which the highest values are shown more often than they occur.

The assay concerns the target T1, CRBN, Q96SW2.
T1 chain: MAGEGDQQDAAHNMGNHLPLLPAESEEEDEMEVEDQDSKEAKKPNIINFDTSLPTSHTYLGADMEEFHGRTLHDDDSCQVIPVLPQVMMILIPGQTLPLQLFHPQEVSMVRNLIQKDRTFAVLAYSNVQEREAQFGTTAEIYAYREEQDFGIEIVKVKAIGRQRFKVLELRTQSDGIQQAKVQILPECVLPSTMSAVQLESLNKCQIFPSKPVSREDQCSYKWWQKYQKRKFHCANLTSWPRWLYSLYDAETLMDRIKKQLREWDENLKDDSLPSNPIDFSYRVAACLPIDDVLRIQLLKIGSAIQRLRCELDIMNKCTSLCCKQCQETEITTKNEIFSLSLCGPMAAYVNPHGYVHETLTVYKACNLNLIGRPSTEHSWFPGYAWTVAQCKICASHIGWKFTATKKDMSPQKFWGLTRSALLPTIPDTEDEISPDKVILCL
Nature of the assay: log2 fold change of degron read counts, EGFP-low vs EGFP+ sorted cells (limma voom), compound-induced degradation; higher = more compound-induced degradation of the degron-EGFP fusion; degrons are variants of IKZF1/3 zinc finger 2; compound dose not given here. To be noted: Jurkat, 18 h.

Where [1] appears, read: compound: compound 19 (5-tert-butyl-thalidomide).
[2] abbreviates: compound: compound 22 (5-morpholino-thalidomide).
[3] abbreviates: compound: compound 33 (diphenyl IMiD analogue).
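Note: pooled lentiviral library of zinc finger degron-EGFP fusions in mCherry-positive Jurkat cells, FACS-sorted after compound exposure, with degron abundance counted by next-generation sequencing.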

In the case of FGCPQCGALFTQKGNLLRHIKL [46F_47G_49P_50Q_52G_53A_54L_55F_67L_, Q9UKT9], the “log2 fold change of degron read counts” value reads like this: under setting [1], 0.741; under setting [2], -1.93; under setting [3], 1.28; (compound: thalidomide) -2.08.

On to FSCDICGAKFTQKGNLLRHIKL [46F_47S_49D_50I_52G_53A_54K_55F_67L_, Q9UKT9], for which the “log2 fold change of degron read counts” value under setting [1] came to 1.91, the “log2 fold change of degron read counts” value under setting [2] stood at 1.04, the “log2 fold change of degron read counts” value under setting [3] is -1.63 and the “log2 fold change of degron read counts” value (compound: thalidomide) was 0.394.

For FRCPVCGAVFTQKGNLLRHIKL [46F_47R_49P_50V_52G_53A_54V_55F_67L_, Q9UKT9], the “log2 fold change of degron read counts” value is, setting by setting: under setting [1], -1.2; under setting [2], -0.699; under setting [3], 1.54; (compound: thalidomide) 1.18.

As for FKCSVCGHMFTQKGNLLRHIKL [46F_47K_49S_50V_52G_53H_54M_55F_67L_, Q9UKT9], the “log2 fold change of degron read counts” value under setting [1] was -3.17, the “log2 fold change of degron read counts” value under setting [2] is -3, the “log2 fold change of degron read counts” value under setting [3] is -3.02 and the “log2 fold change of degron read counts” value (compound: thalidomide) was -2.7.

With LICNQCGFDCTQKGNLLRHIKL [46L_47I_49N_50Q_52G_53F_54D_55C_67L_, Q9UKT9], the “log2 fold change of degron read counts” value under setting [1] is -3.41, the “log2 fold change of degron read counts” value under setting [2] was -3.2, the “log2 fold change of degron read counts” value under setting [3] was -2.9 and the “log2 fold change of degron read counts” value (compound: thalidomide) was -2.97.

Regarding FYCDICGAMFTQKGNLLRHIKL [46F_47Y_49D_50I_52G_53A_54M_55F_67L_, Q9UKT9], the “log2 fold change of degron read counts” value is 2.46 under setting [1], 1.99 under setting [2], 0.476 under setting [3] and -1.55 (compound: thalidomide).

For FRCNQCGHNFTQKGNLLRHIKL [46F_47R_49N_50Q_52G_53H_54N_55F_67L_, Q9UKT9], the “log2 fold change of degron read counts” value under setting [1] was -2.02, the “log2 fold change of degron read counts” value under setting [2] was -3.14, the “log2 fold change of degron read counts” value under setting [3] was -2.79 and the “log2 fold change of degron read counts” value (compound: thalidomide) is -2.26.

As for FQCNVCGAPFTQKGNLLRHIKL [46F_47Q_49N_50V_52G_53A_54P_55F_67L_, Q9UKT9], the “log2 fold change of degron read counts” value stood at 0.618 under setting [1], 2.01 under setting [2], 0.742 under setting [3] and 2.69 (compound: thalidomide).

As to FQCDVCGAPFTQKGNLLRHIKL [46F_47Q_49D_50V_52G_53A_54P_55F_67L_, Q9UKT9], the “log2 fold change of degron read counts” value is 0.996 under setting [1], 2.11 under setting [2], -0.0653 under setting [3] and 2.48 (compound: thalidomide).

Consider FQCPVCGAPFTQKGNLLRHIKL [46F_47Q_49P_50V_52G_53A_54P_55F_67L_, Q9UKT9], for which the “log2 fold change of degron read counts” value is 3.11 under setting [1], 3.34 under setting [2], 2.34 under setting [3] and 3.87 (compound: thalidomide).

For the sequence FRCNVCGAPFTQKGNLLRHIKL [46F_47R_49N_50V_52G_53A_54P_55F_67L_, Q9UKT9], the “log2 fold change of degron read counts” value under setting [1] turned out to be 2.26, the “log2 fold change of degron read counts” value under setting [2] was found to be 2.96, the “log2 fold change of degron read counts” value under setting [3] was 2.94 and the “log2 fold change of degron read counts” value (compound: thalidomide) is 2.77.

On to FLCNVCGAPFTQKGNLLRHIKL [46F_47L_49N_50V_52G_53A_54P_55F_67L_, Q9UKT9], for which the “log2 fold change of degron read counts” value was -0.289 under setting [1], 0.405 under setting [2], 1.47 under setting [3] and 1.32 (compound: thalidomide).

With FGCDVCGAPFTQKGNLLRHIKL [46F_47G_49D_50V_52G_53A_54P_55F_67L_, Q9UKT9], the “log2 fold change of degron read counts” value runs as follows: under setting [1], -1.15; under setting [2], -2.27; under setting [3], -2.07; (compound: thalidomide) -2.21.

FVCDVCGAPFTQKGNLLRHIKL [46F_47V_49D_50V_52G_53A_54P_55F_67L_, Q9UKT9]: the “log2 fold change of degron read counts” value under setting [1] was -0.0613, the “log2 fold change of degron read counts” value under setting [2] worked out at 2.93, the “log2 fold change of degron read counts” value under setting [3] is 1.05 and the “log2 fold change of degron read counts” value (compound: thalidomide) came to 2.09.

As for FRCPVCGAPFTQKGNLLRHIKL [46F_47R_49P_50V_52G_53A_54P_55F_67L_, Q9UKT9], the “log2 fold change of degron read counts” value is, setting by setting: under setting [1], 3.29; under setting [2], 3.62; under setting [3], 3.27; (compound: thalidomide) 3.51.

For FRCDVCGAPFTQKGNLLRHIKL [46F_47R_49D_50V_52G_53A_54P_55F_67L_, Q9UKT9], the “log2 fold change of degron read counts” value under setting [1] is 2.07, the “log2 fold change of degron read counts” value under setting [2] is 3.3, the “log2 fold change of degron read counts” value under setting [3] amounted to 3.21 and the “log2 fold change of degron read counts” value (compound: thalidomide) is 2.88.

In the case of FFCDVCGAPFTQKGNLLRHIKL [46F_47F_49D_50V_52G_53A_54P_55F_67L_, Q9UKT9], the “log2 fold change of degron read counts” value under setting [1] came out at 2.96, the “log2 fold change of degron read counts” value under setting [2] came to 1.95, the “log2 fold change of degron read counts” value under setting [3] was 0.307 and the “log2 fold change of degron read counts” value (compound: thalidomide) was -0.766.

As to FFCPVCGAPFTQKGNLLRHIKL [46F_47F_49P_50V_52G_53A_54P_55F_67L_, Q9UKT9], the “log2 fold change of degron read counts” value under setting [1] was 3.53, the “log2 fold change of degron read counts” value under setting [2] amounted to 2.84, the “log2 fold change of degron read counts” value under setting [3] amounted to 2.23 and the “log2 fold change of degron read counts” value (compound: thalidomide) turned out to be 1.5.

Consider FFCNVCGAPFTQKGNLLRHIKL [46F_47F_49N_50V_52G_53A_54P_55F_67L_, Q9UKT9], for which the “log2 fold change of degron read counts” value was 2.8 under setting [1], 1.44 under setting [2], 0.47 under setting [3] and -0.472 (compound: thalidomide).

Take FNCEICGALFTQKGNLLRHIKL [46F_47N_49E_50I_52G_53A_54L_55F_67L_, Q9UKT9]: the “log2 fold change of degron read counts” value by setting is: under setting [1], 0.13; under setting [2], -1.53; under setting [3], -0.743; (compound: thalidomide) -1.13.

For the sequence FDCEICGAYFTQKGNLLRHIKL [46F_47D_49E_50I_52G_53A_54Y_55F_67L_, Q9UKT9], the “log2 fold change of degron read counts” value by setting is: under setting [1], -0.0199; under setting [2], -1.26; under setting [3], -0.229; (compound: thalidomide) -0.2.

Take FTCNICGAMFTQKGNLLRHIKL [46F_47T_49N_50I_52G_53A_54M_55F_67L_, Q9UKT9]: the “log2 fold change of degron read counts” value by setting is: under setting [1], -1.09; under setting [2], -0.0854; under setting [3], 0.875; (compound: thalidomide) 0.88.

On to FDCNQCGHNFTQKGNLLRHIKL [46F_47D_49N_50Q_52G_53H_54N_55F_67L_, Q9UKT9], for which the “log2 fold change of degron read counts” value runs as follows: under setting [1], -2.11; under setting [2], -2.61; under setting [3], -2.32; (compound: thalidomide) -2.04.

With FFCNQCGRDFTQKGNLLRHIKL [46F_47F_49N_50Q_52G_53R_54D_55F_67L_, Q9UKT9], the “log2 fold change of degron read counts” value under setting [1] is -2.83, the “log2 fold change of degron read counts” value under setting [2] was -3.38, the “log2 fold change of degron read counts” value under setting [3] is -3.07 and the “log2 fold change of degron read counts” value (compound: thalidomide) was -2.85.

Turning to FGCNQCGHIFTQKGNLLRHIKL [46F_47G_49N_50Q_52G_53H_54I_55F_67L_, Q9UKT9], the “log2 fold change of degron read counts” value reads like this: under setting [1], -1.45; under setting [2], -1.99; under setting [3], -2.4; (compound: thalidomide) -1.44.

As for FVCPQCGASFTQKGNLLRHIKL [46F_47V_49P_50Q_52G_53A_54S_55F_67L_, Q9UKT9], the “log2 fold change of degron read counts” value was -1.71 under setting [1], 0.559 under setting [2], 0.703 under setting [3] and 1.25 (compound: thalidomide).

As to FMCEICGANFTQKGNLLRHIKL [46F_47M_49E_50I_52G_53A_54N_55F_67L_, Q9UKT9], the “log2 fold change of degron read counts” value was -0.123 under setting [1], 0.396 under setting [2], 2.76 under setting [3] and 1.56 (compound: thalidomide).

Consider LCCNQCGFFCTQKGNLLRHIKL [46L_47C_49N_50Q_52G_53F_54F_55C_67L_, Q9UKT9], for which the “log2 fold change of degron read counts” value under setting [1] is -1.18, the “log2 fold change of degron read counts” value under setting [2] was -1.17, the “log2 fold change of degron read counts” value under setting [3] was -1.27 and the “log2 fold change of degron read counts” value (compound: thalidomide) was -0.874.
